From the supplement of paper PMC13380429

Test system: Vero E6 infected with SARS-CoV-2
Experiment: inhibition of SARS-CoV-2 cytopathic effect; higher = more antiviral protection, active = above 15
Settings: 48 h

Measured: inhibition of SARS-CoV-2 cytopathic effect

C[C@]12CC[C@@H]3c4ccc(O)cc4C[C@@H](CCCCCCCCC[S+]([O-])CCCC(F)(F)C(F)(F)F)[C@H]3[C@@H]1CC[C@@H]2O (stereo not given in full) [fulvestrant]
inactive: 1 nM -1.55% | 8.33 nM -1.22% | 100 nM 0.63% | 833.33 nM -0.23% | 10000 nM -0.95%

CC[C@H](NC(=O)c1c(C)c(-c2ccccc2)nc2ccccc12)c1ccccc1
inactive: 1 nM 1.87% | 8.33 nM 4.53% | 100 nM 5.18% | 833.33 nM 3.05% | 10000 nM -2.21%

CSc1ccc(OCc2ncc([N+](=O)[O-])n2C)cc1 [fexinidazole]
inactive: 1 nM -1.82% | 8.33 nM -1.7% | 100 nM -1.88% | 833.33 nM -3.53% | 10000 nM -0.36%

O=C1NC(=O)C(c2cnc3ccccn23)=C1c1cn2c3c(cc(F)cc13)CN(C(=O)N1CCCCC1)CC2
active: 833.33 nM 16%
inactive: 1 nM 0.79% | 8.33 nM 7.15% | 100 nM 14.4% | 10000 nM 14.8%

CCCOC(=O)c1ccccc1 [propyl-benzoate]
inactive: 1 nM 2.41% | 8.33 nM 0.41% | 100 nM -0.99% | 833.33 nM 0.39% | 10000 nM 2.1%

C[C@@H]1CN([C@H]2CC[C@](C#N)(c3ccc(F)cc3)CC2)CC[C@]1(C(=O)O)c1ccccc1 [levocabastine]
inactive: 1 nM 1.53% | 8.33 nM 0.57% | 100 nM -0.86% | 833.33 nM 1.81% | 10000 nM -0.71%

CNCc1ccc(-c2cc(-c3nc(-c4ccc(S(=O)(=O)C(C)C)cc4)cnc3N)on2)cc1
active: 833.33 nM 24.5% | 10000 nM 25.2%
inactive: 1 nM 0.45% | 8.33 nM 3.25% | 100 nM 1.09%

C[C@@H]1C[C@H]2[C@@H]3C[C@H](F)C4=CC(=O)C=C[C@]4(C)[C@@]3(F)[C@@H](O)C[C@]2(C)[C@@]1(O)C(=O)COC(=O)C(C)(C)C [flumethasone-pivalate]
inactive: 1 nM -0.06% | 8.33 nM -2.13% | 100 nM -1.68% | 833.33 nM -1.81% | 10000 nM 6.04%

CCCCCCCCCCCCOS(=O)(=O)O [dodecyl-sulfate]
inactive: 1 nM -0.285% | 8.33 nM 1.83% | 100 nM 1.98% | 833.33 nM 0.175% | 10000 nM 0.47%

Cc1ncc(C)n2nc([C@@H]3C[C@H]3c3nc4c5cccnc5ccn4c3C)nc12
inactive: 1 nM 0.4% | 8.33 nM 0.57% | 100 nM 0.67% | 833.33 nM -1.22% | 10000 nM 4.45%

C[C@H]1C[C@H]2[C@@H]3CCC4=CC(=O)C=C[C@]4(C)[C@@]3(F)[C@@H](O)C[C@]2(C)[C@@]1(O)C(=O)CO [betamethasone]
inactive: 1 nM 0.395% | 8.33 nM -1.08% | 100 nM 2.04% | 833.33 nM 1.69% | 10000 nM -0.195%

Cc1c(N(C)CS(=O)(=O)O)c(=O)n(-c2ccccc2)n1C [metamizole]
inactive: 1 nM 5.03% | 8.33 nM 0.47% | 100 nM -1.36% | 833.33 nM -3.82% | 10000 nM 0.29%

CCc1nc(C(N)=O)c(Nc2ccc(N3CCC(N4CCN(C)CC4)CC3)c(OC)c2)nc1NC1CCOCC1 [gilteritinib]
inactive: 1 nM 0.28% | 8.33 nM 0.02% | 100 nM -2.49% | 833.33 nM -0.11% | 10000 nM 10.3%

CNC(=O)[C@H](Cc1c[nH]c2ccccc12)NC(=O)[C@@H](CC(=O)NO)CC(C)C [ilomastat]
inactive: 1 nM 3.69% | 8.33 nM 1.87% | 100 nM -1.16% | 833.33 nM 2.15% | 10000 nM -0.18%

Cn1c(CNc2ccc(C(=N)N)cc2)nc2cc(C(=O)N(CCC(=O)O)c3ccccn3)ccc21 [dabigatran]
inactive: 1 nM -0.46% | 8.33 nM 1.73% | 100 nM -0.12% | 833.33 nM 0.58% | 10000 nM 3.34%

CCCCCCCCCCCCCCCC[N+](C)(C)Cc1ccccc1 [benzyldimethylhexadecylammonium]
inactive: 1 nM 2.1% | 8.33 nM 0.11% | 100 nM -1.57% | 833.33 nM -0.97% | 10000 nM -13.2%

CC1(C)CC(=O)C(C2C3=C(CC(C)(C)CC3=O)Oc3ccccc32)C(=O)C1 (stereo not given)
inactive: 1 nM -0.63% | 8.33 nM 0.77% | 100 nM -0.14% | 833.33 nM 1.93% | 10000 nM -2.4%

NC(=O)c1ccc(I)c([N+](=O)[O-])c1 [iniparib]
inactive: 1 nM 0.64% | 8.33 nM 1.76% | 100 nM 0.16% | 833.33 nM 2.29% | 10000 nM 3.53%

CCCn1c(=O)c2[nH]cnc2n(-c2ccc(Cl)cc2)c1=O [arofylline]
inactive: 1 nM -3.55% | 8.33 nM -1.13% | 100 nM 0.16% | 833.33 nM -6.97% | 10000 nM -3.81%
